# Source: PubChem BioAssay (EPA / NIEHS)
# Records with an inconclusive call do not appear. Calls of active or inactive are those of the source. The calls were made as follows: active = hit-call score of the fitted dose curve at least 0.9, where 1 is the maximum; inconclusive = response in the unintended direction; inactive = score below 0.9.
# Target: human Adenosine A1 Receptor (AdoRA1), ADORA1 (gene 134) (UniProt P30542)
# Test: NVS_GPCR_hAdoRA1: NovaScreen (NVS) G Protein-Coupled Receptor Assay for human Adenosine A1 Receptor (AdoRA1) (AID 2283254)
# How it was run: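 Membranes from human cortical tissue were incubated with radioligand and test chemical for 1 hour, then filtered and counted. Activity was taken as signal loss relative to DMSO, screened at 25 uM in duplicate before concentration-response follow-up.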
# Chain of human Adenosine A1 Receptor (AdoRA1), ADORA1 (gene 134) (P30542 whole entry, looked up): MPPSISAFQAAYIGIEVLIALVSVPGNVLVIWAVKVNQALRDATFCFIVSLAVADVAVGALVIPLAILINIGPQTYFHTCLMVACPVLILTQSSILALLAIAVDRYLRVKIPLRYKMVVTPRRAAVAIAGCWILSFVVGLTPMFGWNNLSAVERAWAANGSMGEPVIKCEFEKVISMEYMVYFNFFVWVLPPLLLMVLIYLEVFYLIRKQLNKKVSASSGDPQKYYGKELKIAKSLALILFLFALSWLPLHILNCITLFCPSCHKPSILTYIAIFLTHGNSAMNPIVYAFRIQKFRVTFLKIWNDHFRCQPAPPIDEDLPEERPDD
SMILES,AC50,outcome
Cc1ccc(S(=O)(=O)C(I)I)cc1,33.2 µM (active),
O=C1c2ccccc2C(=O)c2c(Cl)cccc21,13.3 µM (active),
O=C(c1ccccc1)c1ccc(O)cc1O,,inactive
CCC(C)CO (stereo not given),,inactive
Nc1cccnc1N,9.6 µM (active),

# Target: human Adenosine A2a Receptor (AdoRA2a), ADORA2A (gene 135) (UniProt P29274)
# Sequence (P29274 whole entry, looked up): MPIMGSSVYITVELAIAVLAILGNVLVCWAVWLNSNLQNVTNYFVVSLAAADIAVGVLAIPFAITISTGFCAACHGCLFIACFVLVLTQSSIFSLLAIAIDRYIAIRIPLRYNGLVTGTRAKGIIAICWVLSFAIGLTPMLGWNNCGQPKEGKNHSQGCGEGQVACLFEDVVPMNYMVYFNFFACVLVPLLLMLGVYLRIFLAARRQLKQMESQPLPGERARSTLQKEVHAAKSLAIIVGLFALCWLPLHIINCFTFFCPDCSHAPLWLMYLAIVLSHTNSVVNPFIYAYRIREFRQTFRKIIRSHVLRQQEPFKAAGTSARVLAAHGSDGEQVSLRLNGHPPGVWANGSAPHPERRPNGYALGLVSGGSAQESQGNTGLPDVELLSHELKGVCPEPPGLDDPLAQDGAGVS
# Test: NVS_GPCR_hAdoRA2a: NovaScreen (NVS) G Protein-Coupled Receptor Assay for human Adenosine A2a Receptor (AdoRA2a) (AID 2283256)
# How it was run: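 Cell-free radioligand binding on membranes from HEK293 expressing the receptor; competitive displacement read 1.5 h after dosing by filter-based scintillation counting. Primary screen in duplicate at 25 uM; actives followed in concentration series, with DMSO as baseline.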
SMILES,AC50,outcome
O=C(c1ccccc1)c1ccc(O)cc1O,29.7 µM (active),
Nc1c(Br)cc([N+](=O)[O-])cc1Br,,inactive
CCOC(C=C(C)CCC=C(C)C)OCC,,inactive

# Target: D(1A) dopamine receptor (Homo sapiens) (UniProt P21728)
# Sequence (P21728 whole entry, looked up): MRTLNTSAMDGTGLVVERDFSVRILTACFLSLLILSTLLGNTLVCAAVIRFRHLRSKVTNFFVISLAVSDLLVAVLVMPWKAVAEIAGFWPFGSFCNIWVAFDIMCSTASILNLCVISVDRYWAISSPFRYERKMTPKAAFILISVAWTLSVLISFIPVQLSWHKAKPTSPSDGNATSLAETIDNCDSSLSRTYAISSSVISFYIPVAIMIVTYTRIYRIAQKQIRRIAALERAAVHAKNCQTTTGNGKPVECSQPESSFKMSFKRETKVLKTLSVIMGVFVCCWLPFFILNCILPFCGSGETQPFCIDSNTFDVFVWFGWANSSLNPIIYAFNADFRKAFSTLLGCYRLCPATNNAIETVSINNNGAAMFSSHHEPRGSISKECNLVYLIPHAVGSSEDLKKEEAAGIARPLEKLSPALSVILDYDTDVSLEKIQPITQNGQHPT
# Test: NVS_GPCR_hDRD1: NovaScreen (NVS) G Protein-Coupled Receptor Assay for human Dopamine Receptor D1 (DRD1) (AID 2283269)
# How it was run: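 Cell-free radioligand binding to human DRD1 from HEK293 membranes, read 1 h after dosing by filter-based scintillation counting. Loss of signal versus DMSO baseline marks displacement. Primary screen at 25 uM single concentration in duplicate; actives followed up in concentration series.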
SMILES,AC50,outcome
O=C1C=CC(=O)N1c1ccc(Cc2ccc(N3C(=O)C=CC3=O)cc2)cc1,25 µM (active),
CCN(CC)c1ccc(C=O)c(O)c1,,inactive
CCN(CC)c1ccc(N=Nc2ccccc2)cc1,,inactive
OCCC(O)CO (stereo not given),37.4 µM (active),
Cc1ccc(S(=O)(=O)C(I)I)cc1,6.43 µM (active),
c1ccc(C[P+](c2ccccc2)(c2ccccc2)c2ccccc2)cc1,,inactive
Oc1ccc(C2(c3ccc(O)c(C4CCCCC4)c3)CCCCC2)cc1C1CCCCC1,,inactive
O=C=Nc1cccc2c(N=C=O)cccc12,,inactive
Oc1ccc2c(c1)CCC2,,inactive
CN1CN(C)CN(C)C1,,inactive

# Target: human Neurokinin, NK2 Receptor, TACR2 (gene 6865) (UniProt P21452)
# Sequence (P21452 whole entry, looked up): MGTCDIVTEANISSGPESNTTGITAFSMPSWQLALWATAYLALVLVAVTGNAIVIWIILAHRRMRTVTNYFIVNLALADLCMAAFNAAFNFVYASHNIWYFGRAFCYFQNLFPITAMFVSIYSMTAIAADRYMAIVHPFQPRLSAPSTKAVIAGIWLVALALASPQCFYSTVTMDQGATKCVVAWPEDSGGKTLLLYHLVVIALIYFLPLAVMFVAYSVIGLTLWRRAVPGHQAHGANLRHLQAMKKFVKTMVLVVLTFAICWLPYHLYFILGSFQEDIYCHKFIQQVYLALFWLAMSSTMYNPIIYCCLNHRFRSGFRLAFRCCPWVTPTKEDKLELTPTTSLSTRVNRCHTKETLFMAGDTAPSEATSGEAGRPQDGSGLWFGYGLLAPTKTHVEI
# Test: NVS_GPCR_hNK2: NovaScreen (NVS) G Protein-Coupled Receptor Assay for human Neurokinin, NK2 Receptor (AID 2283278);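 also: actives reduce bound radioligand signal relative to DMSO baseline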
# How it was run: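 CHO-derived membrane protein, radioligand displacement, filter scintillation read at 4 h post-dose. Single-point 25 uM in duplicate, then concentration series for actives; DMSO as negative control.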
SMILES,AC50,outcome
O=C1C=CC(=O)N1c1ccc(Cc2ccc(N3C(=O)C=CC3=O)cc2)cc1,28.4 µM (active),
CCN(CC)c1ccc(N=Nc2ccccc2)cc1,,inactive
Oc1ccc(C2(c3ccc(O)c(C4CCCCC4)c3)CCCCC2)cc1C1CCCCC1,16.2 µM (active),
O=C1OC(=O)c2ccc3c4c(ccc1c24)C(=O)OC3=O,,inactive

# Target: human Thromboxane A2 Receptor (TXA2), TBXA2R (gene 6915) (UniProt P21731)
# Sequence (P21731 whole entry, looked up): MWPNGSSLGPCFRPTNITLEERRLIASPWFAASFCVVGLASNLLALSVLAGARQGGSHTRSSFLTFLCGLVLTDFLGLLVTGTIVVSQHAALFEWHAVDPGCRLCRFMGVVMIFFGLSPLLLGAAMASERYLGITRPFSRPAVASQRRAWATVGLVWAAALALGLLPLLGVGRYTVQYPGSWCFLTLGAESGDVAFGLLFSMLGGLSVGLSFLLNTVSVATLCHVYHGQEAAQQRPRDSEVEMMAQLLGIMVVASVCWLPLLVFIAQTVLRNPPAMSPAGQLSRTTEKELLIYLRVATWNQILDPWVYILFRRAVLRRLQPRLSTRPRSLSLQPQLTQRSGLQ
# Test: NVS_GPCR_hTXA2: NovaScreen (NVS) G Protein-Coupled Receptor Assay for human Thromboxane A2 Receptor (TXA2) (AID 2283282);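 also: actives reduce bound radioligand signal relative to DMSO baseline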
# How it was run: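 Filter scintillation counting of bound radioligand, human platelet protein, 1 h exposure. Single-concentration duplicates (25 uM) first, concentration-response follow-up for actives. Binding loss scored against DMSO baseline.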
SMILES,outcome,AC50
CCN(CC)c1ccc(C=O)c(O)c1,inactive,
CCN(CC)c1ccc(C=O)cc1,,4.65 µM (active)
c1ccc(C[P+](c2ccccc2)(c2ccccc2)c2ccccc2)cc1,inactive,
CCOCN(C(=O)CS(=O)(=O)O)c1c(C)cccc1CC,inactive,
O=C(c1ccccc1)c1ccc(O)cc1O,inactive,
O=C=Nc1cccc2c(N=C=O)cccc12,,0.672 µM (active)
Oc1ccc2c(c1)CCC2,inactive,
CC(=O)c1ccccc1N,inactive,
CCN(CC)c1ccc2c(c1)Oc1cc(N(CC)CC)ccc1C21OC(=O)c2ccccc21,inactive,
CCOC(C=C(C)CCC=C(C)C)OCC,inactive,

# Target: human Opioid Receptor Mu (Opiate Mu), OPRM1 (gene 4988) (UniProt P35372)
# Sequence (P35372 whole entry, looked up): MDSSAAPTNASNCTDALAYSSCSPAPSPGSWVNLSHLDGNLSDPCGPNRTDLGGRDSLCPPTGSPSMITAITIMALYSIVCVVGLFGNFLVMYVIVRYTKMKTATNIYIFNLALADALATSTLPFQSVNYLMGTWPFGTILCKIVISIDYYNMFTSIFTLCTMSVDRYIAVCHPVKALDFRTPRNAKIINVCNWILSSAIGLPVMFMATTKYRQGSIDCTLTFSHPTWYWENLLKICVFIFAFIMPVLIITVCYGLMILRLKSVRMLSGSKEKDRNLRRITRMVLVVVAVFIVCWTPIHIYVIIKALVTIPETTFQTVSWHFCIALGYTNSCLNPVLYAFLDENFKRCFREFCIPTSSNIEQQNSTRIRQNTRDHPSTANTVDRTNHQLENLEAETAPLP
# Test: NVS_GPCR_hOpiate_mu: NovaScreen (NVS) G Protein-Coupled Receptor Assay for human Opioid Receptor Mu (Opiate Mu) (AID 2283290);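 also: hits lower bound tracer signal versus DMSO meaning displacement of the ligand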
# How it was run: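 Cell-free radioligand binding to membranes from CHO cells expressing the receptor; bound tracer measured by filter-based scintillation counting 2.5 hours after dosing. Loss of signal versus DMSO baseline reflects displacement; primary screen at 25 uM in duplicate, actives followed up in concentration series.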
SMILES,outcome,AC50
CCN(CC)c1ccc(C=O)c(O)c1,inactive,
CCN(CC)c1ccc(C=O)cc1,inactive,
c1ccc(C[P+](c2ccccc2)(c2ccccc2)c2ccccc2)cc1,,1.09 µM (active)
CCCCCCCCCCCCCC[P+](CCCC)(CCCC)CCCC,,1.07 µM (active)
Oc1ccc(C2(c3ccc(O)c(C4CCCCC4)c3)CCCCC2)cc1C1CCCCC1,,17.3 µM (active)
CCCCCCCCn1sc(Cl)c(Cl)c1=O,,8.39 µM (active)

# Target: rat Neonicotinoid receptor (NNR), Chrna7 (gene 25302) (UniProt Q05941)
# Sequence (Q05941 whole entry, looked up): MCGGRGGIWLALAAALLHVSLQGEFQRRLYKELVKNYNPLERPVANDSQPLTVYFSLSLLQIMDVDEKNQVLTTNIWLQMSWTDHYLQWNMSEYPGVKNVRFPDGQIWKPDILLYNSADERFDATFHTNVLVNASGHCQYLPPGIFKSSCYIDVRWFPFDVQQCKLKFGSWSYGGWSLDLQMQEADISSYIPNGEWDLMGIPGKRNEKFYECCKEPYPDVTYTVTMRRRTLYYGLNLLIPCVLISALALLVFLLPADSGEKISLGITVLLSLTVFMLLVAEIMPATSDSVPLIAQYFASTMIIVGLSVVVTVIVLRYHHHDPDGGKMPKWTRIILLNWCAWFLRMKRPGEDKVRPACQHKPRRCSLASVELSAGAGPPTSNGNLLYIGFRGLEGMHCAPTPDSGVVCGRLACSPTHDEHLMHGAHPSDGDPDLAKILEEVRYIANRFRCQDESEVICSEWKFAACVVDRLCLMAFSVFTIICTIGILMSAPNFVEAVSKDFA
# Test: NVS_LGIC_rNNR_BungSens: NovaScreen (NVS) Ligand-Gated Ion Channel Assay for rat Neonicotinoid receptor (NNR) (AID 2283315)
# How it was run: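 Radioligand displacement binding on rat cortical membranes, 2.5 h incubation, filtration and scintillation counting. Loss of specific binding fitted relative to DMSO.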
SMILES,AC50,outcome
c1ccc(C[P+](c2ccccc2)(c2ccccc2)c2ccccc2)cc1,25 µM (active),
CCN(CC)c1ccc2c(c1)Oc1cc(N(CC)CC)ccc1C21OC(=O)c2ccccc21,3.48 µM (active),
Nc1c(Br)cc([N+](=O)[O-])cc1Br,,inactive

# Target: Sodium channel protein type 1 subunit alpha (Rattus norvegicus) (UniProt P04774)
# Test: NVS_IC_rNaCh_site2: NovaScreen (NVS) Ion Channel Assay for rat Sodium Channel, Site 2 (NaCh) (AID 2283322);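 also: hit means loss of radioligand binding signal relative to DMSO so AC50 marks displacement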
# How it was run: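 Membranes: rat forebrain. Format: competitive radioligand displacement, filter separation, scintillation readout, 1 h exposure. Primary screen in duplicate at 25 uM; actives retested in concentration series.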
SMILES,AC50,outcome
c1ccc(C[P+](c2ccccc2)(c2ccccc2)c2ccccc2)cc1,5.54 µM (active),
Oc1ccc(C2(c3ccc(O)c(C4CCCCC4)c3)CCCCC2)cc1C1CCCCC1,,inactive
CC(=O)c1ccccc1N,1.65 µM (active),
O=C1OC(=O)c2ccc3c4c(ccc1c24)C(=O)OC3=O,,inactive
CCN(CC)c1ccc2c(c1)Oc1cc(N(CC)CC)ccc1C21OC(=O)c2ccccc21,,inactive

# Target: human Peripheral-type Benzodiazepine Receptor (PBR), TSPO (gene 706) (UniProt P30536)
# Sequence (P30536 whole entry, looked up): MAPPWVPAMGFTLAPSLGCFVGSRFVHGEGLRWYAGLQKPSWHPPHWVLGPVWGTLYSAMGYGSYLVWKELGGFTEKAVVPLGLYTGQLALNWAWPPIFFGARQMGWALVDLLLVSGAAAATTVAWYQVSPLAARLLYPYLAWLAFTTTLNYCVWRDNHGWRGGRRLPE
# Test: NVS_MP_hPBR: NovaScreen (NVS) Membrane Protein Assay for human Peripheral-type Benzodiazepine Receptor (PBR) (AID 2283331);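 also: hits reduce radioligand binding relative to DMSO baseline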
# How it was run: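 Human colonic cell membranes were incubated with test chemical for 1 hour; radioligand binding was measured by filter-based scintillation counting. Primary screen ran in duplicate at 25 uM, with actives followed in concentration series; loss of signal versus DMSO baseline.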
SMILES,outcome,AC50
CCN(CC)c1ccc(C=O)c(O)c1,inactive,
Cc1ccc(S(=O)(=O)C(I)I)cc1,,23.2 µM (active)
CCN(CC)c1ccc(C=O)cc1,inactive,
CCCCCCCCCCCCCC[P+](CCCC)(CCCC)CCCC,,3.52 µM (active)
O=C=Nc1cccc2c(N=C=O)cccc12,,0.353 µM (active)
CCN(CC)c1ccc2c(c1)Oc1cc(N(CC)CC)ccc1C21OC(=O)c2ccccc21,inactive,

# Target: human Androgen Receptor (AR), AR (gene 367) (UniProt P10275)
# Sequence (P10275 whole entry, looked up): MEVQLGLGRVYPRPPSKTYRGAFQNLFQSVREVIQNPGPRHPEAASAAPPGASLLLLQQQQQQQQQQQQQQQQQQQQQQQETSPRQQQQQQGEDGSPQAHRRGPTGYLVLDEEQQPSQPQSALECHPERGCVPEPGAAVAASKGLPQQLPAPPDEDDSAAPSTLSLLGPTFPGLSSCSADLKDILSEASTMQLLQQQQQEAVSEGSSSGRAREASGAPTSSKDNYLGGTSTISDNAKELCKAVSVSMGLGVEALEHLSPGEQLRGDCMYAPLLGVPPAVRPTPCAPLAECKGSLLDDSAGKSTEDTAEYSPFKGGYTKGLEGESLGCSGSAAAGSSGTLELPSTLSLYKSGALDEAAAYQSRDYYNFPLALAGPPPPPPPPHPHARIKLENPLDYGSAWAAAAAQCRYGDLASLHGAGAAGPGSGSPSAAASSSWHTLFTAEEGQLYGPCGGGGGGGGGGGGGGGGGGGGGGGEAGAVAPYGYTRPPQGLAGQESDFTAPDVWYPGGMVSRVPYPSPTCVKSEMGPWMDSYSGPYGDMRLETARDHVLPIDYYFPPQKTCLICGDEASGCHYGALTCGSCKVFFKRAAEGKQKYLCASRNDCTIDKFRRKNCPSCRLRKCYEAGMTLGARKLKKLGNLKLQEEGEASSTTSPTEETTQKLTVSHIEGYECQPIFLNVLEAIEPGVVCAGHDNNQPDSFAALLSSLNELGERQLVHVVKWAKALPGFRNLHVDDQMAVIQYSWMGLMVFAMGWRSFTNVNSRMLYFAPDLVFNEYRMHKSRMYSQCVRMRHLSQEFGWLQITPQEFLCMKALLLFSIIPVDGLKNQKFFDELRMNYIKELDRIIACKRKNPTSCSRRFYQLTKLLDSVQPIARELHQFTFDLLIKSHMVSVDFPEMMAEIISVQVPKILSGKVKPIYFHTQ
# Test: NVS_NR_hAR: NovaScreen (NVS) Nuclear Receptor Binding Assay for human Androgen Receptor (AR) (AID 2283332)
# How it was run: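 Actives from a duplicate 25 uM single-point screen went on to concentration series. Read-out after 20 h was scintillation counting of displaced radioligand in LnCAP extract, with DMSO as baseline.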
row,SMILES,AC50
1,CCN(CC)c1ccc(C=O)c(O)c1,3.82 µM (active)
2,O=C1c2ccccc2C(=O)c2c(Cl)cccc21,2.06 µM (active)
3,C[C@]12CC[C@H]3C(=CCc4cc(O)ccc43)[C@@H]1CCC2=O,0.661 µM (active)

# Target: bovine Estrogen Receptor (ER), ESR1 (gene 407238) (UniProt P49884)
# Sequence (P49884 whole entry, looked up): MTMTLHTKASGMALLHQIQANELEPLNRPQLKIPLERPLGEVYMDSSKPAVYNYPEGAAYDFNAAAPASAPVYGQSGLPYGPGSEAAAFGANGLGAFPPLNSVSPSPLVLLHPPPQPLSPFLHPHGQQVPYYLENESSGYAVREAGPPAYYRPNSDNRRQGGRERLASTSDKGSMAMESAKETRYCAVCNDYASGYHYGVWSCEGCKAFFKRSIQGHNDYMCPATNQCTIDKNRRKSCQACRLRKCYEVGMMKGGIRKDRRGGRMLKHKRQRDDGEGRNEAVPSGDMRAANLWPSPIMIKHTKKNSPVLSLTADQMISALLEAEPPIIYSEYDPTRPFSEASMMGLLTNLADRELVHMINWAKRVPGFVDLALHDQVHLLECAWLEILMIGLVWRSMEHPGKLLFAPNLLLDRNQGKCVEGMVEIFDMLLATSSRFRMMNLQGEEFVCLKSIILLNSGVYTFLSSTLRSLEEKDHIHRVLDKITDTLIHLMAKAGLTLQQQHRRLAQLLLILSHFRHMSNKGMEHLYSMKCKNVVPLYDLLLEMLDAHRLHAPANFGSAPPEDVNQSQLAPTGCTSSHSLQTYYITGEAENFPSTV
# Test: NVS_NR_bER: NovaScreen (NVS) Nuclear Receptor Binding Assay for bovine Estrogen Receptor (ER) (AID 2283345);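 also: actives lower the bound radioligand count which means they displace the ER ligand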
# How it was run: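 Cell-free radioligand binding with receptor from bovine uterine membranes, read by scintillation counting 18 h after dosing. Loss of specific binding was scored against DMSO; primary screen at 25 uM in duplicate, actives then run as concentration series.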
SMILES,outcome,AC50
O=C1C=CC(=O)N1c1ccc(Cc2ccc(N3C(=O)C=CC3=O)cc2)cc1,inactive,
CCCCCCCCCCCCCC[P+](CCCC)(CCCC)CCCC,,38.3 µM (active)
O=C(c1ccccc1)c1ccc(O)cc1O,,8.41 µM (active)
C[C@]12CC[C@H]3C(=CCc4cc(O)ccc43)[C@@H]1CCC2=O,,0.0129 µM (active)
CCCCCCCCn1sc(Cl)c(Cl)c1=O,,12.7 µM (active)
